Source: article PMC11062922 (Nature Chemical Biology, 2023)
Where two headings read alike, the source gives them in different places.

How the values were obtained:
ABL2 = system: ABL2; design: species or system human, MV4-11 + K-562 + COLO205 + SK-N-BE2 + OVCAR-8; conditions: read-out: apparent Kd, n = 1
BCR = system: BCR; design: species or system human, MV4-11 + K-562 + COLO205 + SK-N-BE2 + OVCAR-8; conditions: read-out: apparent Kd; compound concentrations:100 nM and 1000 nM (sheet 'Samples'); n = 1
CLK1 = system: CLK1; design: species or system human, MV4-11 + K-562 + COLO205 + SK-N-BE2 + OVCAR-8; conditions: read-out: apparent Kd; compound concentrations:100 nM and 1000 nM (sheet 'Samples'); n = 1
CLK4 = system: CLK4; design: species or system human, MV4-11 + K-562 + COLO205 + SK-N-BE2 + OVCAR-8; conditions: read-out: apparent Kd; compound concentrations:100 nM and 1000 nM (sheet 'Samples'); n = 1
RIPK2 = system: RIPK2; design: species or system human, MV4-11 + K-562 + COLO205 + SK-N-BE2 + OVCAR-8; conditions: read-out: apparent Kd, n = 1
ABL1 = system: ABL1; design: species or system human, MV4-11 + K-562 + COLO205 + SK-N-BE2 + OVCAR-8; conditions: read-out: apparent Kd, n = 1
CSNK2A1;CSNK2A3 = system: CSNK2A1;CSNK2A3; design: species or system human, MV4-11 + K-562 + COLO205 + SK-N-BE2 + OVCAR-8; conditions: read-out: apparent Kd; compound concentrations:100 nM and 1000 nM (sheet 'Samples'); n = 1
CSNK2A2 = system: CSNK2A2; design: species or system human, MV4-11 + K-562 + COLO205 + SK-N-BE2 + OVCAR-8; conditions: read-out: apparent Kd, n = 1
RET = system: RET; design: species or system human, MV4-11 + K-562 + COLO205 + SK-N-BE2 + OVCAR-8; conditions: read-out: apparent Kd; compound concentrations:100 nM and 1000 nM (sheet 'Samples'); n = 1
HCK = system: HCK; design: species or system human, MV4-11 + K-562 + COLO205 + SK-N-BE2 + OVCAR-8; conditions: read-out: apparent Kd, n = 1
PTK6 = system: PTK6; design: species or system human, MV4-11 + K-562 + COLO205 + SK-N-BE2 + OVCAR-8; conditions: read-out: apparent Kd, n = 1
RIPK3 = system: RIPK3; design: species or system human, MV4-11 + K-562 + COLO205 + SK-N-BE2 + OVCAR-8; conditions: read-out: apparent Kd, compound concentrations: 100 nM and 1000 nM (sheet 'Samples'), n = 1
LCK = system: LCK; design: species or system human, MV4-11 + K-562 + COLO205 + SK-N-BE2 + OVCAR-8; conditions: read-out: apparent Kd, n = 1
YES1 = system: YES1; design: species or system human, MV4-11 + K-562 + COLO205 + SK-N-BE2 + OVCAR-8; conditions: read-out: apparent Kd, compound concentrations: 100 nM and 1000 nM (sheet 'Samples'), n = 1
GAK = system: GAK; design: species or system human, MV4-11 + K-562 + COLO205 + SK-N-BE2 + OVCAR-8; conditions: read-out: apparent Kd, compound concentrations: 100 nM and 1000 nM (sheet 'Samples'), n = 1
Q6ZSR9 = Q6ZSR9 (human, UniProt Q6ZSR9); design: species or system MV4-11 + K-562 + COLO205 + SK-N-BE2 + OVCAR-8; conditions: read-out: apparent Kd; compound concentrations: 100 nM and 1000 nM (sheet 'Samples'), CATDS: 3.9115403920336002E-2; n = 1
ACVR1B = system: ACVR1B; design: species or system human, MV4-11 + K-562 + COLO205 + SK-N-BE2 + OVCAR-8; conditions: read-out: apparent Kd, n = 1
[1] = compound concentrations:100 nM and 1000 nM (sheet 'Samples')

Chain of Q6ZSR9 (Q6ZSR9 whole entry, looked up): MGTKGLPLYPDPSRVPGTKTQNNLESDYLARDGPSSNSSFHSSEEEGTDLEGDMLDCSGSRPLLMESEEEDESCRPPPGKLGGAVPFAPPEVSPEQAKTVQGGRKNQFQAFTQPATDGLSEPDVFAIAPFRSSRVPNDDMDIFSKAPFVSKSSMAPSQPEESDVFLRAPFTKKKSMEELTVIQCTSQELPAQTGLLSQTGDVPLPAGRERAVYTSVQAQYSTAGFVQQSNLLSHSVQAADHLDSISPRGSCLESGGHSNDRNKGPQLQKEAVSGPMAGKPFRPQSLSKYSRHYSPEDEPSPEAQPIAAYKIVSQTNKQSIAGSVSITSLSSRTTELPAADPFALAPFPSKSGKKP

In the case of `CC(=O)c1c(-c2ccncc2)[nH]c(-c2ccncc2)c1C` [GW493036X], the potency estimated from few doses (ABL2; [1]) is reported as 482 nM, the potency estimated from few doses (BCR) is reported as 277 nM and the potency estimated from few doses (CLK1) is reported as 10.9 nM. The potency estimated from few doses (CLK4) was 1.62 nM and the potency estimated from few doses (RIPK2; [1]) was 1000 nM.
Work on `COc1cc(/C=N/Nc2ncnc3[nH]ncc23)ccc1O` [GW578748X] yielded a potency estimated from few doses (ABL1; [1]) of 1250 nM, a potency estimated from few doses (BCR) of 678 nM and a potency estimated from few doses (CLK1) of 1370 nM. It also gave a potency estimated from few doses (CLK4) of 401 nM, a potency estimated from few doses (CSNK2A1;CSNK2A3) of 384 nM and a potency estimated from few doses (CSNK2A2; [1]) of 376 nM. For the same molecule, the potency estimated from few doses (RET) was 494 nM.
In the case of `Cn1cc(-c2ccc3c(c2)CCN3C(=O)Cc2cc(F)cc(C(F)(F)F)c2)c2c(N)ncnc21` [GSK2635225A], the potency estimated from few doses (ABL1; compound concentrations: 100 nM and 1000 nM (sheet 'Samples'), CATDS: 0.14527180827686201) is reported as 1130 nM and the potency estimated from few doses (ABL2; compound concentrations: 100 nM and 1000 nM (sheet 'Samples'), CATDS: 0.18446738219414099) is reported as 647 nM.
Work on `Cc1cc(O)cc(C)c1/C=C/c1cncc(-c2nn[nH]n2)c1.Cl` [GW441806A] yielded a potency estimated from few doses (ABL2; compound concentrations: 100 nM and 1000 nM (sheet 'Samples'), CATDS: 4.9411968087492097E-2) of 1050 nM, a potency estimated from few doses (HCK; compound concentrations: 100 nM and 1000 nM (sheet 'Samples'), CATDS: 5.4045361972082297E-2) of 799 nM and a potency estimated from few doses (PTK6; compound concentrations: 100 nM and 1000 nM (sheet 'Samples'), CATDS: 5.1044813253260601E-2) of 947 nM. The potency estimated from few doses (RIPK2; compound concentrations: 100 nM and 1000 nM (sheet 'Samples'), CATDS: 0.246510095033628) was 18 nM and the potency estimated from few doses (RIPK3; CATDS: 4.07522630784811E-2) was 2090 nM.
For `CN1CCN(Cc2cccc(-c3ccc4c(Nc5ccc(Oc6ccccc6)cc5)ccnc4c3)c2)CC1` [GW578342X], the potency estimated from few doses (ABL1; compound concentrations: 100 nM and 1000 nM (sheet 'Samples'), CATDS: 7.7551536280391298E-2) was 1560 nM, the potency estimated from few doses (HCK; compound concentrations: 100 nM and 1000 nM (sheet 'Samples'), CATDS: 0.21487500019283201) was 115 nM and the potency estimated from few doses (LCK; compound concentrations: 100 nM and 1000 nM (sheet 'Samples'), CATDS: 8.3289760013849606E-2) was 1190 nM. The potency estimated from few doses (PTK6; compound concentrations: 100 nM and 1000 nM (sheet 'Samples'), CATDS: 7.71683723921405E-2) was 1600 nM, the potency estimated from few doses (RIPK2; compound concentrations: 100 nM and 1000 nM (sheet 'Samples'), CATDS: 0.17287191269560401) was 177 nM and the potency estimated from few doses (RIPK3; CATDS: 0.10117998061927) was 638 nM. It also gave a potency estimated from few doses (YES1; CATDS: 0.46544607401261401) of 32.3 nM.
Work on `Cn1cc(-c2cnc(N)c3c(-c4ccc5c(c4)CCN5C(=O)Cc4ccccc4)csc23)cn1` [GSK2593074A] yielded a potency estimated from few doses (ABL1; [1]) of 563 nM, a potency estimated from few doses (ABL2; [1]) of 641 nM and a potency estimated from few doses (LCK; [1]) of 554 nM. The potency estimated from few doses (PTK6; [1]) was 1340 nM and the potency estimated from few doses (RIPK2; [1]) was 120 nM.
With `COc1cccc(-c2c[nH]c3c(N/N=C/c4ccncc4)ncnc23)c1` [GW814408X] the potency estimated from few doses (ABL1; [1]) was 1980 nM, the potency estimated from few doses (BCR) was 1150 nM and the potency estimated from few doses (CSNK2A1;CSNK2A3) was 920 nM. It also gave a potency estimated from few doses (CSNK2A2; [1]) of 237 nM.
`Clc1ccc(-c2nn3ncccc3c2-c2ccnc(Nc3ccccc3)n2)cc1` [GW829055X] gave a potency estimated from few doses (HCK; compound concentrations: 100 nM and 1000 nM (sheet 'Samples'), CATDS: 3.5992477058575501E-2) of 1500 nM.
For `Cc1ccc(NC(=O)Nc2ccccc2)cc1-c1ccc(C(=O)Nc2ccncc2)cc1` [GSK1398471A], the potency estimated from few doses (HCK; compound concentrations: 100 nM and 1000 nM (sheet 'Samples'), CATDS: 0.185556916463613) was 507 nM, the potency estimated from few doses (RIPK2; compound concentrations: 100 nM and 1000 nM (sheet 'Samples'), CATDS: 0.252300510926462) was 310 nM and the potency estimated from few doses (RIPK3; CATDS: 0.107109560808048) was 1620 nM. It also gave a potency estimated from few doses (YES1; CATDS: 0.19959075009265401) of 448 nM.
With `COc1cc(N2CCN(C(C)C)CC2)ccc1Nc1nc(Nc2cccc(F)c2C(=O)O)c2cc[nH]c2n1` [GSK1819799A] the potency estimated from few doses (GAK; CATDS: 9.1160563566663896E-2) was 352 nM.
For `COc1cccc(C2=C(c3cn(C)c4c(C)cccc34)C(=O)NC2=O)c1` [RO3301012-000], the potency estimated from few doses (RIPK2; compound concentrations: 100 nM and 1000 nM (sheet 'Samples'), CATDS: 0.14252909212912099) was 770 nM.
`COc1ccc(C2=C(c3cn(C)c4ccccc34)C(=O)NC2=O)cc1OC` [RO3206363-000] was tested, and the potency estimated from few doses (CSNK2A2; compound concentrations: 100 nM and 1000 nM (sheet 'Samples'), CATDS: 3.3167701686651403E-2) was 1580 nM, the potency estimated from few doses (HCK; compound concentrations: 100 nM and 1000 nM (sheet 'Samples'), CATDS: 3.6036002051639801E-2) was 1170 nM and the potency estimated from few doses (Q6ZSR9) was 898 nM.
`COc1ccc(-c2nn3ncccc3c2-c2ccnc(Nc3ccc4c(c3)OCCO4)n2)cc1` [GW827106X] was tested, and the potency estimated from few doses (ACVR1B; compound concentrations: 100 nM and 1000 nM (sheet 'Samples'), CATDS: 6.5023219002079705E-2) was 849 nM and the potency estimated from few doses (GAK; CATDS: 6.3505143893273594E-2) was 888 nM.
Molecule `NC(=O)c1cccnc1COc1cc(-c2ccc(N3CCOCC3)nc2)cc2ncccc12` [BI01125081] has a potency estimated from few doses (HCK; [1]) of 1350 nM.
Molecule `COc1cc(F)c(F)c(F)c1C(=O)c1cnc(NC2CCN(S(C)(=O)=O)CC2)nc1N` [RO4600703-000] has a potency estimated from few doses (CLK1) of 729 nM.
`Cl.Oc1ccc2ncnc(Nc3ccc(OCc4ccccc4)cc3)c2c1` [GI262866A] showed a potency estimated from few doses (RIPK2; [1]) of 923 nM.
For `CCS(=O)(=O)c1ccc(OC)c(Nc2ncc(-c3cccc(F)c3)o2)c1` [GW621970X_KCGS], the potency estimated from few doses (CSNK2A2; [1]) was 2010 nM.
For `N#Cc1ccc(-c2cc(-c3c[nH]nc3-c3ccccn3)ccn2)cc1` [GW693028X], the potency estimated from few doses (ACVR1B; [1]) was 872 nM.
For `Nc1nccc(-c2c(-c3ccc(F)cc3)ncn2C2CCC(O)CC2)n1` (centres unmarked) [SB-223133], the potency estimated from few doses (ACVR1B; compound concentrations: 100 nM and 1000 nM (sheet 'Samples'), CATDS: 5.67589208103269E-2) was 74.5 nM, the potency estimated from few doses (GAK; CATDS: 2.6841490369303E-2) was 1070 nM and the potency estimated from few doses (RIPK2; compound concentrations: 100 nM and 1000 nM (sheet 'Samples'), CATDS: 7.8449677339207394E-2) was 33.7 nM. For the same molecule, the potency estimated from few doses (RIPK3; CATDS: 2.3985776131164802E-2) was 2140 nM.
